# Results taken from PubChem BioAssay (NCATS).
# Records with an inconclusive call do not appear. Where a call stands in place of a potency, no number is given. Unmarked numbers belong to inactive results. Activity calls are given as the source filed them. The call rests on the fitted dose curve; in most records, active means well fitted cell-killing curve with a large enough effect; inconclusive means small, poorly fitted or top-dose-only effect, or effect the other way; inactive means flat fitted curve, though single readings scatter.
# Test system: Tov112D
# Assay: Primary qHTS to identify gynecologic anti-cancer compounds using libraries of approved drugs and bioactive compounds (AID 1345084); further: nearly all actives have a fitted effect of over 55% in size
# Settings: Gynecologic cancer cell panel viability, ATPlite luminescence, 48 h; series mostly up to 57.5 µM
# In short: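 Cells, 1,000 per well, were allowed to settle for 16 h at 37 C before compound addition. Five concentrations were tested for 48 h, and viability was read by ATPlite luminescence after 15 min at room temperature.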
SMILES,Potency,"activity change, negative = cytotoxicity"
COC(=O)C1=CO[C@@H](O[C@@H]2O[C@H](CO[C@@H]3O[C@H](CO)[C@@H](O)[C@H](O)[C@H]3O)[C@@H](O)[C@H](O)[C@H]2O)[C@@H]2C(CO)=CC[C@H]12,inactive,–
CSCC1OC(n2cnc3c(=O)[nH]cnc32)C(O)C1O (centres undefined),inactive,–
COc1cc(C)c(C(=O)OC2C(C)OC(OC3CCC(C)C4C3C=C(C)C3/C(C)=C\CC/C(C)=C/C5(C)C=C(C(=O)O)C(C)CC56OC(=O)/C(=C(\O)C34C)C6=O)C(O)C2O)c(OC)c1 (centres undefined),–,1.96% [at 11.6 µM]
OC[C@H]1O[C@@H](OCc2ccccc2)[C@H](O[C@@H]2OC[C@@H](O)[C@H](O)[C@H]2O)[C@@H](O)[C@@H]1O,inactive,–
Nc1ccc(-n2nc(C(F)(F)F)cc2C(F)(F)F)cc1,inactive,–
Oc1ccc(CC2NCCc3cc(O)c(O)cc32)cc1 (centres undefined),inactive,–
NCCCCN(Cc1nc2ccccc2[nH]1)[C@H]1CCCc2cccnc21,inactive,–
C/C(=C\C1CCC(C)C2CCC3(C)OC123)C(=O)O (centres undefined),inactive,–
CC1=C2C3OC(=O)C(C)C3(O)CCC2(C)CCC1 (centres undefined),inactive,–
O=C(N[C@H](Cc1ccccc1)C(=O)O)c1sc2cc(F)ccc2c1Cl,inactive,–
CC(=O)c1ccc(O[C@@H]2O[C@H](CO[C@@H]3OC[C@@H](O)[C@H](O)[C@H]3O)[C@@H](O)[C@H](O)[C@H]2O)cc1,inactive,–
C=C1C[C@H](O)[C@@H](O)[C@@]2(C)C1[C@@H](O)[C@H]1OC(=O)C3[C@@H](C)[C@@H](O)[C@H](O)C2[C@]31C (some centres undefined),inactive,–
CCCC/C=C\CCCCCc1cc(=O)c2ccccc2n1C,inactive,–
Cn1cc(Nc2cnccc2C(=O)O)c2cccnc21,inactive,–
C[C@H]1[C@H](C)C[C@@H](C(=O)O)C2CC[C@]3(C)C(=CC[C@@H]4[C@@]5(C)CC[C@H](O)C(C)(C)[C@@H]5CC[C@]43C)[C@@H]21 (some centres undefined),inactive,–
C=CC(C)(O)CC/C=C(\C)C(=O)O[C@@H]1[C@@H](O)[C@H](OC(C)(C=C)CC/C=C(\C)C(=O)O)O[C@H](CO)[C@H]1OC(=O)/C(C)=C/CCC(C)(O)C=C (some centres undefined),inactive,–
CC1(C)CC[C@]2(C(=O)O[C@@H]3O[C@H](CO)[C@@H](O)[C@H](O)[C@H]3O)CC[C@]3(C)C(=CCC4[C@@]5(C)CC[C@H](O[C@@H]6O[C@H](C(=O)O)[C@@H](O)[C@H](O)[C@H]6OC6OC(CO)C(O)C(O)C6O)C(C)(C)C5CC[C@]43C)[C@@H]2C1 (some centres undefined),–,7.56% [at 11.6 µM]
COc1cccc(C)c1C(=O)O[C@@H]1C[C@H](O[C@H]2[C@H](O)C[C@H](O[C@@H]3CCC[C@H]4[C@H]3C=C[C@@H]3CCCC/C=C/[C@H]5C=C(C(=O)O)[C@@H](C)C[C@@]56OC(=O)C(=C6O)OC(=O)[C@@]34C)O[C@@H]2C)O[C@H](C)[C@H]1O,–,-1.83% [at 11.6 µM]
CC(C)CC(=O)OC[C@@]1(O)C[C@@]23CC[C@H]4[C@@](C)(CCC[C@@]4(C)C(=O)O)[C@@H]2CC[C@@H]1C3,inactive,–
C=C[C@H]1[C@H](O[C@@H]2O[C@H](CO)[C@@H](O)[C@H](O)[C@H]2O)OC=C(C(=O)OC)[C@H]1CC=O,inactive,–
C=C1C(=O)OC2CC(COC(=O)C(C)C)=C(C(C)CCCOC(C)=O)[C@@H](OC(C)=O)C12 (some centres undefined),inactive,–
CC1=C2C(=O)C=C(CO[C@@H]3O[C@H](CO)[C@@H](O)[C@H](O)[C@H]3O)[C@@H]2[C@H]2OC(=O)[C@H](C)[C@@H]2[C@@H](O)C1,inactive,–
C=C1C(=O)O[C@@H]2CC(C)=C([C@@H](C)CCCOC(C)=O)[C@@H](O)[C@H]12,inactive,–
CC1=COC(OC2OC(CO)C(O)C(O)C2O)C2C(CO)CC(OC(=O)/C=C/c3ccc(O)cc3)C12 (centres undefined),inactive,–
COc1cccc(OC)c1-c1ccc(C[C@H](NC(=O)c2c(Cl)cccc2Cl)C(=O)O)cc1,inactive,–
C/C=C/C(=O)OC1/C=C/C(O)C(OC(C)=O)CCC(=O)OC1C (centres undefined),inactive,–
CC1(C)[C@H]2C[C@H](C/C=C\CCCC(=O)O)[C@@H](NC(=O)c3csc4ccc(O)cc34)[C@@H]1C2,inactive,–
CC(=O)/C=C/C1C(C)CC(O[C@@H]2O[C@H](CO)[C@@H](O)[C@H](O)[C@H]2O)CC1(C)C (some centres undefined),inactive,–
COC(=O)c1ccccc1O[C@@H]1O[C@H](CO[C@@H]2OC[C@@H](O)[C@H](O)[C@H]2O)[C@@H](O)[C@H](O)[C@H]1O,inactive,–
